Results published in PubChem BioAssay (NCI).
The panel holds about 83,000 compounds, 20% with a hit somewhere; the sample as a whole holds those more often.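 Growth was measured after 48 h exposure to one concentration of compound in 96-well plates. Values under 10 count as active.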 The source made the active and inactive calls.

Assays:
Experiment in all cases: NCI-60 one-dose screen, 48 h (100 = growth as untreated, 0 = no growth, -100 = all killed)
Settings in all cases: 10 µM unless noted
T-47D breast = tested on: T-47D breast
MDA-MB-435 melanoma = tested on: MDA-MB-435 melanoma
SW-620 colon = tested on: SW-620 colon
MCF7 breast = tested on: MCF7 breast
HCT-116 colon = tested on: HCT-116 colon
HCC-2998 colon = tested on: HCC-2998 colon
KM12 colon = tested on: KM12 colon
MDA-MB-468 breast = tested on: MDA-MB-468 breast
BT-549 breast = tested on: BT-549 breast

Measured: growth

Cc1ccc(S(=O)(=O)c2nc(S(=O)(=O)c3ccc(C)cc3)c(N3CCN(C)CC3)s2)cc1
active: MDA-MB-435 melanoma 8.29% | MDA-MB-468 breast -15%
inactive: T-47D breast 38% | SW-620 colon 36.1% | MCF7 breast 43.1% | HCT-116 colon 46.9% | HCC-2998 colon 107% | KM12 colon 76.4%

NS(=O)(=O)c1ccc(-n2cc(-c3cccc(NC(=O)c4ccc(Cl)c(C(F)(F)F)c4)c3)nn2)cc1
inactive: MDA-MB-435 melanoma 47.2% | SW-620 colon 42% | HCT-116 colon 26.2% | HCC-2998 colon 41.8%
active: T-47D breast -11.1% | MCF7 breast 1.38% | KM12 colon 5.73% | MDA-MB-468 breast -0.759%

O=C1Nc2ccc([N+](=O)[O-])cc2C1=Nc1ccccc1
inactive: T-47D breast 84.1% | MDA-MB-435 melanoma 111% | SW-620 colon 102% | MCF7 breast 85.4% | HCT-116 colon 106% | HCC-2998 colon 112% | KM12 colon 105% | MDA-MB-468 breast 109%

COc1cc(-c2ccc(/C=N/NC(=O)c3[nH]c4ccc(Br)cc4c3-c3ccccc3)o2)cc(OC)c1OC
inactive: T-47D breast 85.7% | BT-549 breast 95.4% | MDA-MB-435 melanoma 90.3% | MCF7 breast 70% | HCT-116 colon 76.7% | HCC-2998 colon 110% | MDA-MB-468 breast 88.6%

Cc1ccc(-c2nnc3ccc(N/N=C/c4ccccc4)nn23)cc1
inactive: T-47D breast 98.8% | MDA-MB-435 melanoma 76.1% | SW-620 colon 90.6% | MCF7 breast 47.9% | HCT-116 colon 99.5% | HCC-2998 colon 111% | KM12 colon 57.2%

N#Cc1c(-c2cccc(Cl)c2Cl)cc(-c2ccc3ccccc3c2)[nH]c1=O
active: BT-549 breast -5.5% | HCT-116 colon 2.78%
inactive: T-47D breast 37.6% | MDA-MB-435 melanoma 94.9% | MCF7 breast 52.9% | HCC-2998 colon 75.6% | KM12 colon 98.4% | MDA-MB-468 breast 71.4%

C=C1CC[C@@H]2[C@]3(C)COC(c4cn(-c5ccccc5)nc4-c4cccc([N+](=O)[O-])c4)O[C@@H]3CC[C@@]2(C)[C@@H]1C/C=C1/C(=O)OC[C@H]1O (stereo partly drawn)
active: T-47D breast -42.4% | BT-549 breast -55.9% | MDA-MB-435 melanoma -26.4% | MCF7 breast 2.33% | HCT-116 colon -13.7% | HCC-2998 colon -86% | KM12 colon 7.66% | MDA-MB-468 breast -69.7%

CC1=C(C(=O)c2ccccc2)C(c2ccc(-n3cncn3)cc2)n2c(nc3ccccc32)N1 (stereo not drawn)
inactive: T-47D breast 83.6% | BT-549 breast 67.4% | MDA-MB-435 melanoma 94% | MCF7 breast 66.7% | HCT-116 colon 73% | HCC-2998 colon 109% | KM12 colon 94.6% | MDA-MB-468 breast 95.6%

Cc1cc(C)cc(C(=O)Nc2cccc(-c3cn(-c4ccc(S(N)(=O)=O)cc4)nn3)c2)c1
inactive: T-47D breast 35% | BT-549 breast 67.8% | MDA-MB-435 melanoma 85.9% | MCF7 breast 31.5% | HCT-116 colon 39.8% | HCC-2998 colon 49.9% | KM12 colon 36.1% | MDA-MB-468 breast 41%

CC(C)CCNC(=O)N/C(N)=N/c1nc2ccccc2s1
inactive: T-47D breast 46.6% | BT-549 breast 64.6% | MDA-MB-435 melanoma 44.2% | MCF7 breast 28.5% | HCT-116 colon 54.7% | HCC-2998 colon 97.6% | KM12 colon 62.7%
active: MDA-MB-468 breast 5.8%

N#Cc1c(-c2cccnc2)cc(-c2ccc3ccccc3c2)[nH]c1=O
inactive: T-47D breast 93% | BT-549 breast 57.6% | MDA-MB-435 melanoma 99.4% | MCF7 breast 60.5% | HCT-116 colon 80% | HCC-2998 colon 96.4% | MDA-MB-468 breast 94.1%

N#Cc1c(-c2cccc(O)c2O)cc(-c2ccc3ccccc3c2)[nH]c1=O
inactive: T-47D breast 68.9% | BT-549 breast 52.8% | MDA-MB-435 melanoma 72% | MCF7 breast 59.8% | HCT-116 colon 34.5% | HCC-2998 colon 74.3% | MDA-MB-468 breast 58.6%

CN1CCc2c(sc3ncnc(N/N=C/c4ccc(Cl)cc4Cl)c23)C1
inactive: T-47D breast 76.9% | HCC-2998 colon 24.1% | KM12 colon 24.8%
active: BT-549 breast -40.2% | MDA-MB-435 melanoma -23.7% | MCF7 breast 3.77% | HCT-116 colon -64.1% | MDA-MB-468 breast -67.5%

Cn1cc(-c2cc3nc(-c4c[nH]c5ccc(Cl)cc45)cc(N)n3n2)c2ccccc21
active: T-47D breast -73.9% | MDA-MB-435 melanoma -84.7% | SW-620 colon -39.3% | MCF7 breast -73.7% | HCT-116 colon -88.3% | HCC-2998 colon -78% | KM12 colon -70.3% | MDA-MB-468 breast -73.5%

Cc1ccc2c(N)c(C(=O)Nc3ccc(-c4ccccc4)cc3)sc2n1
inactive: T-47D breast 29.5% | BT-549 breast 53.2% | MDA-MB-435 melanoma 69.1% | MCF7 breast 43.2% | HCT-116 colon 29.5% | HCC-2998 colon 101% | KM12 colon 77.3% | MDA-MB-468 breast 17.8%

CC(=O)NNc1ccc2nnc(-c3ccccc3)n2n1
inactive: T-47D breast 105% | MDA-MB-435 melanoma 103% | SW-620 colon 90.6% | MCF7 breast 94.8% | HCT-116 colon 107% | HCC-2998 colon 100% | KM12 colon 104% | MDA-MB-468 breast 101%

CC1CCCCN1CCCNC(=O)N/C(N)=N/c1nc2ccccc2s1 (stereo not drawn)
active: MDA-MB-435 melanoma -35.2% | MCF7 breast -9.89%
inactive: T-47D breast 57.2% | BT-549 breast 55.6% | HCT-116 colon 16.8% | HCC-2998 colon 47.1% | MDA-MB-468 breast 11.2%

O=C(O)c1ccc(-c2ccc(/C=N/NC(=O)c3[nH]c4ccc(Br)cc4c3-c3ccccc3)s2)cc1
active: BT-549 breast 8.87% | MDA-MB-435 melanoma 4.27% | MCF7 breast 7.47% | HCC-2998 colon -66% | MDA-MB-468 breast 3.12%
inactive: T-47D breast 16% | HCT-116 colon 11.1%

CNC(=O)c1cccc(NC(=O)c2ccc3c(c2)nnn3/C(C#N)=C/c2ccccn2)c1
active: T-47D breast -70.4% | BT-549 breast -98.7% | MCF7 breast -77.2% | HCT-116 colon -89% | HCC-2998 colon -92.7% | MDA-MB-468 breast -85.5%
inactive: MDA-MB-435 melanoma 11.5% | KM12 colon 55.9%

O=C(NNc1ccccc1)n1c(=O)c2ccccc2c(=O)n1-c1ccccc1
inactive: T-47D breast 87.9% | BT-549 breast 90% | MDA-MB-435 melanoma 97.8% | MCF7 breast 88.3% | HCT-116 colon 79.2% | HCC-2998 colon 108% | KM12 colon 93.3% | MDA-MB-468 breast 99%

CCOC(=O)C1=C(N)N(c2ccccc2)C2=C(C(=O)CC(C)(C)C2)C1c1cccc(Cl)c1Cl (stereo not drawn)
inactive: T-47D breast 71.6% | BT-549 breast 68.8% | MDA-MB-435 melanoma 87.8% | MCF7 breast 60% | HCT-116 colon 40.1% | HCC-2998 colon 86.9% | MDA-MB-468 breast 47.8%

N#Cc1c(-c2cccc3ccccc23)cc(-c2cccc(OCC(=O)O)c2)[nH]c1=O
inactive: T-47D breast 105% | BT-549 breast 114% | MDA-MB-435 melanoma 101% | MCF7 breast 96.1% | HCT-116 colon 103% | HCC-2998 colon 110% | KM12 colon 103% | MDA-MB-468 breast 98.7%

CSc1ccc(NC(=O)c2ccc3nn(/C(C#N)=C/c4ccccn4)nc3c2)cc1
active: T-47D breast -39.9% | BT-549 breast -97.9% | MDA-MB-435 melanoma -70.8% | MCF7 breast -78.6% | HCT-116 colon -73.9% | HCC-2998 colon -100% | MDA-MB-468 breast -94%

COc1ccc(-c2cc(C(=O)NCc3ccccc3)nn2-c2ccc(S(C)(=O)=O)cc2)cc1OC
inactive: T-47D breast 91.1% | BT-549 breast 104% | MDA-MB-435 melanoma 105% | MCF7 breast 95.2% | HCT-116 colon 102% | HCC-2998 colon 117% | KM12 colon 102% | MDA-MB-468 breast 100%

Cc1cc(=O)oc2cc(OCCCOc3ccc(/C=C/C(=O)Nc4ccccc4N)cc3)ccc12
inactive: MDA-MB-435 melanoma 38.3% | SW-620 colon 26.8% | HCT-116 colon 17.2% | HCC-2998 colon 27.3% | KM12 colon 12.6%
active: T-47D breast 9.28% | MCF7 breast 4.44% | MDA-MB-468 breast -48.1%

O=C1Nc2cc(Cl)ccc2/C1=C/c1cccc(OCc2ccccn2)c1
active: BT-549 breast -12.6% | MDA-MB-435 melanoma -39.9% | MCF7 breast 7.87% | HCT-116 colon 0.558% | MDA-MB-468 breast 1.49%
inactive: T-47D breast 26% | HCC-2998 colon 28.9% | KM12 colon 19.4%

COc1cc(OC)cc(C(=O)Nc2cccc(-c3cn(-c4ccc(S(N)(=O)=O)cc4)nn3)c2)c1
inactive: T-47D breast 87.8% | MDA-MB-435 melanoma 97.2% | SW-620 colon 99.6% | MCF7 breast 77.3% | HCT-116 colon 94% | HCC-2998 colon 107%

C[C@H](Nc1nc(NCCc2ccccc2)nc2ccccc12)c1ccccc1
active: T-47D breast -55.1% | BT-549 breast -86.9% | MDA-MB-435 melanoma -88.5% | MCF7 breast -87.4% | HCT-116 colon -83.7% | HCC-2998 colon -98.7% | KM12 colon -77.2% | MDA-MB-468 breast -96.3%

C#CCOc1ccc(/C=N/Nc2nc(-c3ccc(F)cc3)cs2)cc1OC
inactive: T-47D breast 35.4% | MDA-MB-435 melanoma 56.2% | SW-620 colon 86.7% | MCF7 breast 35.3% | HCT-116 colon 44.6% | HCC-2998 colon 92.9% | KM12 colon 59.9%

COc1ccc(C(=O)/C=C/c2ccccc2Cl)cc1S(N)(=O)=O
inactive: T-47D breast 106% | MDA-MB-435 melanoma 117% | SW-620 colon 107% | MCF7 breast 96.2% | HCT-116 colon 106% | HCC-2998 colon 114% | KM12 colon 111%

C=C1CC[C@@H]2[C@]3(C)COC(c4cn[nH]c4-c4ccc(OC)cc4)O[C@@H]3CC[C@@]2(C)[C@@H]1C/C=C1/C(=O)OCC1O (stereo partly drawn)
active: T-47D breast 6.85% | BT-549 breast -32.9% | MDA-MB-435 melanoma -52.2% | MCF7 breast 2.05% | HCT-116 colon -19% | HCC-2998 colon -24.2% | KM12 colon -5.21% | MDA-MB-468 breast -7.84%

COc1ccc(C(=O)/C=C/c2ccc(Cl)c(Cl)c2)cc1S(N)(=O)=O
active: T-47D breast -54.7% | MDA-MB-435 melanoma 2.27% | SW-620 colon -48.8% | MCF7 breast -48.7% | HCT-116 colon -96.2% | HCC-2998 colon -74.1% | KM12 colon -46.7%
